# Cruzain inh Det = inhibitors of Trypanosoma cruzi cruzain with detergent; purified cruzain, Z-FR-AMC fluorescence, 0.01% Triton; 200,000 tested, 0.43% active; Potency, µM, without a hit: max response, negative = inhibition, most hits filed as inhibitors;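 note: plate controls were neutral wells for no effect and buffer without enzyme for full effect; nearly all actives have a fitted effect of over 40% in size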
#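 Z-FR-AMC hydrolysis (2 uM substrate) by cruzain (1.5 nM) monitored kinetically at ex 360/em 450 nm after 15 min room-temperature compound exposure; 0.01% Triton X-100, pH 5.5, 5 mM DTT.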
# Cruzain inh noDet = cruzain (T. cruzi) inhibition without detergent; P25779; purified cruzain, Z-FR-AMC fluorescence, no detergent; Potency, µM, without a hit: max response, negative = inhibition, usual class: inhibitors; 200,000 tested, 2.3% active; AID 1476;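 note: plate controls were enzyme without inhibitor for no effect and buffer without enzyme for full effect; nearly all actives have a fitted effect of over 40% in size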
#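 Detergent-free condition (0.00005% Triton X-100) in acetate buffer pH 5.5 with DTT. 1.5 nM enzyme and compound were pre-mixed 15 min, then 2 uM Z-FR-AMC substrate added; reaction progress from fluorescence change between first and third reads (60 s).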
# Giardia FBPA inh-1 = blocks Giardia fructose-bisphosphate aldolase activity. A8B2U2. purified Giardia FBPA. Potency, µM (highest dose often 59.6 µM), for inactives: at the top dose activity, negative = inhibition, hits mostly inhibitors. 290,000 tested, 0.71% active. AID 2451; note: nearly all actives have a fitted effect of over 55% in size
#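 Giardia FBPA (40 nM reagent) was preincubated 10 min at RT with compound (up to 57.5 uM final), then substrate plus GAPDH/TPI/NAD/arsenate coupling system with diaphorase/resazurin was added; resorufin fluorescence (525/598 nm) was read after 20 min.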
# Giardia growth = Giardia lamblia growth inhibition; shares compounds with Giardia FBPA inh-1; Giardia lamblia trophozoite growth inhibition; Potency, µM (series often up to 57.5 µM), inactives show at the highest dose activity change, negative = inhibition, hits mostly inhibitors; 1,500 tested, 5% active; AID 2785;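 note: trophozoites exposed to compound for 48 h at 37 °C; nearly all actives have a fitted effect of over 70% in size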
# Mammal cell tox = counter-screen for Giardia aldolase inhibitors: mammalian cell toxicity; shares compounds with Giardia FBPA inh-1; mammalian cell viability counter-screen, qHTS; Potency, µM (top dose mostly 57.5 µM), without a hit: at the highest dose viability change, negative = toxicity, most hits filed as inhibitors; 1,500 tested, 4% active;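 note: Chinese hamster ovary cells used as mammalian cytotoxicity surrogate; viability measured as cellular ATP by luminescence; compound exposure lasted 48 h before reading; nearly all actives have a fitted effect of over 60% in size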
# Giardia FBPA inh-2 = confirmation of Giardia fructose-bisphosphate aldolase inhibitors | shares compounds with Giardia FBPA inh-1 | purified Giardia aldolase enzyme activity, qHTS | Potency, µM (top dose mostly 57.5 µM), inactives show at the top dose activity change, negative = inhibition, usual class: inhibitors | 1,500 tested, 5% active; note: nearly all actives have a fitted effect of over 45% in size
# Rabbit aldolase = blocks rabbit muscle aldolase in Giardia aldolase selectivity test | Rabbit muscle FBPA enzyme inhibition, selectivity counter-screen | Potency, µM (top dose mostly 57.5 µM), for inactives: top-dose activity, negative = inhibition, actives largely listed as inhibitors | 1,500 tested, 4% active | shares compounds with Giardia FBPA inh-1; note: nearly all actives have a fitted effect of over 60% in size
# Target sequence (P00883 whole entry, looked up): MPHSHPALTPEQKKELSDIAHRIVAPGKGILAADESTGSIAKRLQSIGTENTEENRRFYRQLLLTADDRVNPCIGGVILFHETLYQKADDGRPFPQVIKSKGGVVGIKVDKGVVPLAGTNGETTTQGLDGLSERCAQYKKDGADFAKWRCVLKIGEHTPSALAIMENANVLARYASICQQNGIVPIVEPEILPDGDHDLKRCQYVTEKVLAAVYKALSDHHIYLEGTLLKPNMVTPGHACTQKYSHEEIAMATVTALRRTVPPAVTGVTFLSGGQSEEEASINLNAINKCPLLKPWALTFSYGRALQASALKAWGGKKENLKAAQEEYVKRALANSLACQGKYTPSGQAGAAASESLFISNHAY
# GAPDH coupling = counter-screen for Giardia aldolase inhibitors: GAPDH coupling enzyme; shares compounds with Giardia FBPA inh-1; GAPDH coupling enzyme counterscreen, biochemical, qHTS; Potency, µM (highest dose often 57.5 µM), inactives show top-dose activity change, negative = inhibition, usual class: inhibitors; 1,500 tested, 6% active; AID 2795; note: nearly all actives have a fitted effect of over 55% in size
# Starred values were filed as active, the others as inactive; ? = inconclusive; . = not tested or not shown; [ ] = remark or other dose. The entries come from a sample that favours hits as a whole. Calls come from the whole dose curve; as a rule, active = well fitted curve in the direction sought with a large enough effect; inconclusive = small, poorly fitted or top-dose-only effect, or another doubt; inactive = no such curve, though single readings can be large; an effect the other way counts as inactive or inconclusive. Unless noted, % is set by controls: 0 for no effect and ±100 for the full control effect; potency is the fitted concentration of half-maximal effect.
SMILES,Cruzain inh Det,Cruzain inh noDet,Giardia FBPA inh-1,Giardia growth,Mammal cell tox,Giardia FBPA inh-2,Rabbit aldolase,GAPDH coupling
NC(=O)c1ccc(/C=N/O)nc1,.,.,18µM*,?,3%,3%,6%,2%
Cc1cccc(NC(=O)CSc2nc(C)cc(C)c2C(=O)Nc2ccc(Cl)cc2)c1,-1%,-2%,.,.,.,.,.,.
COC(=O)c1ccc(NC(=O)CC2C(=O)N(c3ccc(F)cc3)C(=O)N2Cc2ccc(OC)cc2)cc1 (stereo not drawn),0%,5%,.,.,.,.,.,.
Cc1ccc(OCCSc2nc3ccc(NC(=O)c4ccc5c(c4)OCO5)cc3s2)cc1,-1%,2%,.,.,.,.,.,.
COc1c(-c2coc3cc4c(cc3c2=O)CC(O)C(C)(C)O4)ccc2c1C=CC(C)(C)O2 (stereo not drawn),1%,?,-14%,.,.,.,.,.
CCC(C)NCCOc1ccc(C(C)(C)c2ccccc2)cc1 (stereo not drawn),.,.,18µM*,?,-9%,9%,10%,0%
CCS(=O)(=O)N1CCN(Cc2ccncc2)CC1,6%,7%,14µM*,14%,12%,7%,4%,17%
NC(=S)NNc1ccc(Cl)c(Cl)c1,.,.,13µM*,13%,-10%,-15%,3%,-6%
OCCCc1nc2ccccc2n1CCOc1ccccc1,2%,-10%,0%,.,.,.,.,.
CN1[C@H]2CC(OC(=O)[C@H](CO)c3ccccc3)C[C@H]1[C@H]1O[C@H]12 (stereo partly drawn),4%,5%,.,.,.,.,.,.
CCOC(=O)c1cnc(-c2ccccc2O)nc1Cl,.,.,20µM*,?,1%,?,?,?
N=C(N)C(N=Nc1ccccc1)C(=N)N (stereo not drawn),3%,-1%,.,.,.,.,.,.
Cc1cc(=O)n(CC(=O)NC(C)c2ccccc2)c2c1c(C)nn2C (stereo not drawn),-1%,-5%,.,.,.,.,.,.
C=CCOc1ccccc1CN1CCCCCC1,.,.,18µM*,-10%,0%,-2%,8%,3%
CCN(CC)S(=O)(=O)c1nnc(NC(=O)COc2ccc(Cl)cc2)s1,-2%,5%,.,.,.,.,.,.
CC1=C(c2ccc(C)cc2)S(=O)(=O)N(Cc2ccc(C(=O)Nc3ccccc3C)cc2)C1=O,-4%,?,.,.,.,.,.,.
CCOc1ccc(-c2nnc(SCC(=O)NCc3ccccc3)o2)cc1,-4%,-8%,.,.,.,.,.,.
Cc1noc(C)c1-c1ccc2ncnc(NCc3cccc(-c4ccccc4)c3)c2c1,.,.,6%,.,.,.,.,.
O=C(CN1CCOCC1)Nc1cccc(S(=O)(=O)N2CCCCCC2)c1,.,.,1%,.,.,.,.,.
COc1cccc(-c2cn3c(n2)sc2cc(C(=O)NCCc4ccc(OC)c(OC)c4)ccc23)c1,-3%,-6%,.,.,.,.,.,.
Cc1cccc2c(N)c3c(nc12)N(C)CC3,.,.,16µM*,?,12%,-1%,-6%,8%
Fc1ccc(Nc2ncncc2-c2ccccc2C(F)(F)F)cc1,-4%,-7%,-4%,.,.,.,.,.
CCOc1ccc(NS(=O)(=O)c2c(C)nc3sc(C)c(C)n3c2=O)cc1,-4%,-10%,.,.,.,.,.,.
CCCc1ccc(OCCNC(=O)C2CCCCC2)cc1,.,.,2%,.,.,.,.,.
CC(=O)Oc1ccccc1N(C(C)=O)S(=O)(=O)c1ccc2ccccc2c1,.,.,-1%,.,.,.,.,.
SMILES,Cruzain inh Det,Cruzain inh noDet,Giardia FBPA inh-1,Giardia growth,Mammal cell tox,Giardia FBPA inh-2,Rabbit aldolase,GAPDH coupling
C/C(=N/O)c1ccccn1,.,.,3.2µM*,0%[38.3 µM],-19%,-21%,13%,?
CCN(CCNCC(O)COCc1ccc(Cl)cc1)c1cccc(C)c1 (stereo not drawn),.,.,22µM*,-8%,-13%,0%,1%,10%
Cc1ccc(C(C)C)c(OCC(=O)NN=C(CCl)CCl)c1,.,.,16µM*,?,2%,-7%,-3%,-2%
NC1CCCC[C@@H]1N (stereo partly drawn),.,.,-13%,.,.,.,.,.
Cc1nc(NC(=O)c2ccccc2)sc1-c1csc(Nc2ccc(C(=O)O)cc2)n1,.,.,-19%,.,.,.,.,.
CSc1ccc(CN(C)CC(=O)Nc2ccc(NC(C)=O)cc2)cc1,.,.,3%,.,.,.,.,.
Cc1ccc(NC(=O)Cn2c(=O)n(CCC(=O)N3CCc4ccccc4C3)c(=O)c3ccccc32)c(C)c1,-4%,1%,.,.,.,.,.,.
CCCS(=O)(=O)N1CCN(Cc2ccncc2)CC1,-4%,-9%,-25%,.,.,.,.,.
Nn1cnnc1N/N=C/c1ccc(Cl)c([N+](=O)[O-])c1,.,.,13µM*,-13%,7%,?,?,?
CCOc1cc2[nH]c(=O)n(CCCCC(=O)N3CCN(c4ccccc4OC)CC3)c(=O)c2cc1OCC,2%,-4%,.,.,.,.,.,.
COc1ccc(NC(=O)C(c2ccccc2)N(C)C(=O)/C=C\c2ccc3c(c2)OCO3)cc1 (stereo not drawn),-6%,-13%,.,.,.,.,.,.
Cc1cc(O)c(C)c2sc(N)nc12,.,.,-16%,.,.,.,.,.
